Reference: PubChem BioAssay (EPA / NIEHS)
Where “and” joins values, the source holds several entries; their conditions need not be identical. Identical values can stand only once. Results filed as inconclusive are left out. Calls of active or inactive are those of the source. Rule for the calls: active = hit-call score of the fitted dose curve at least 0.9, where 1 is the maximum; inconclusive = response in the unintended direction; inactive = score below 0.9.

Target: Cellular tumor antigen p53 (Homo sapiens) (UniProt P04637)
Experiment: TOX21_p53_BLA_p5_ratio: Tox21 HCT-116 p53 Agonism Beta-lactamase Assay, Ratio, Phase 5 (AID 2283599)
In short: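 Beta-lactamase reporter ratio (blue 460 nm over green 530 nm, 405 nm excitation) after 2 h CCF4-AM loading, in HCT-116 cells exposed 16 h at 37 C to compounds pinned at 217-fold dilution. Increases relative to DMSO baseline scored.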

Cellular tumor antigen p53 (Homo sapiens), sequence (P04637 whole entry, looked up): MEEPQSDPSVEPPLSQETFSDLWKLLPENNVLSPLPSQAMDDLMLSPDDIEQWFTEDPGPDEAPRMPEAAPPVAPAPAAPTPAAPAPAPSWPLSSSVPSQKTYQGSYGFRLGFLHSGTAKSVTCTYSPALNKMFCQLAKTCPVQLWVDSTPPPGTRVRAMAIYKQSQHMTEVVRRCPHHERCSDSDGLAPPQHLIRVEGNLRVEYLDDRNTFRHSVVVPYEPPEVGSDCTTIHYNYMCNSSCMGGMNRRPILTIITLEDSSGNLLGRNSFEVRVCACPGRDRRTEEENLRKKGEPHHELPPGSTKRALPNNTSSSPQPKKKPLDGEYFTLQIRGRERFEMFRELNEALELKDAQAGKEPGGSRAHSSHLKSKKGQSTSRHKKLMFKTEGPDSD

| SMILES | outcome | AC50 |
| --- | --- | --- |
| C=CCN=C=S | inactive | – |
| COC(=O)c1cc(Oc2ccc(Cl)cc2Cl)ccc1[N+](=O)[O-] | inactive | – |
| O=S1OC[C@@H]2[C@H](CO1)[C@]1(Cl)C(Cl)=C(Cl)[C@@]2(Cl)C1(Cl)Cl (stereo not given in full) | inactive | – |
| O=c1[nH]c2ccccc2n1C1CCN(CCCC(c2ccc(F)cc2)c2ccc(F)cc2)CC1 | – | 84.6 µM (active) and 43.2 µM (active) |
| C[CH2][Hg][S]c1ccccc1C(=O)O | – | 350 nM (active) and 3 µM (active) |
| CC(O)(CS(=O)(=O)c1ccc(F)cc1)C(=O)Nc1ccc(C#N)c(C(F)(F)F)c1 (stereo not given) | inactive | – |
| O=[N+]([O-])c1ccc(Cl)c([N+](=O)[O-])c1 | – | 32.3 µM (active) and 74.9 µM (active) |
| O=C(O)CC(O)(CC(=O)O)C(=O)O | inactive | – |
| O=c1oc2ccccc2c(O)c1C(CC(O)c1ccc(-c2ccc(Br)cc2)cc1)c1ccccc1 (stereo not given) | – | 27.2 µM (active) and 14.3 µM (active) |
| CCOC(=O)OC1=C(c2cc(C)ccc2C)C(=O)NC12CCC(OC)CC2 (stereo not given) | – | 26.3 µM (active) |
